This is part of a sample that, as a whole, favours compounds with a hit. Of some 83,000 tested, about 20% had one in any assay.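 Method: cells in 96-well plates; compound added at one concentration; 48 h incubation; percent growth measured; values under 10 scored active.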 Active and inactive are the calls of the source.
Key:
Assay in all cases: NCI-60 one-dose screen, 48 h (100 = growth as untreated, 0 = no growth, -100 = all killed)
Conditions in all cases: 10 µM unless noted
NCI-H23 lung = system: NCI-H23 lung
NCI-H226 lung = system: NCI-H226 lung
NCI-H322M lung = system: NCI-H322M lung
HOP-62 NSCLC = system: HOP-62 NSCLC
NCI-H460 lung = system: NCI-H460 lung
HOP-92 NSCLC = system: HOP-92 NSCLC
NCI-H522 lung = system: NCI-H522 lung
A549/ATCC NSCLC = system: A549/ATCC NSCLC
786-0 renal = system: 786-0 renal
COLO 205 colon = system: COLO 205 colon

Measured: growth

COc1cc(OC)c(/C=C/C(=O)c2c(N)cc(OC)cc2OC)c(OC)c1
inactive: NCI-H226 lung 75% | NCI-H322M lung 54.4% | HOP-62 NSCLC 43.6% | HOP-92 NSCLC 26.6% | A549/ATCC NSCLC 27.4% | 786-0 renal 35.2%
active: NCI-H23 lung 8.81% | NCI-H460 lung 2.53% | NCI-H522 lung -11.8% | COLO 205 colon -24.4%

COc1ccccc1S(=O)Nc1ccccc1 (stereo not given)
inactive: NCI-H23 lung 104% | NCI-H226 lung 102% | NCI-H322M lung 94.9% | HOP-62 NSCLC 124% | NCI-H460 lung 93.6% | HOP-92 NSCLC 98.5% | NCI-H522 lung 74.9% | A549/ATCC NSCLC 74.4% | 786-0 renal 103% | COLO 205 colon 117%

COc1ncc(-c2ccc3nc(N)n(-c4ccccc4C(F)(F)F)c(=O)c3c2)cc1S(=O)(=O)Nc1ccc(F)cc1F
active: NCI-H322M lung -11.6% | COLO 205 colon -66.2%
inactive: NCI-H23 lung 30.6% | NCI-H226 lung 88.9% | HOP-62 NSCLC 82.4% | NCI-H460 lung 28.1% | HOP-92 NSCLC 25.3% | NCI-H522 lung 46.8% | A549/ATCC NSCLC 29% | 786-0 renal 33.7%

O=S(=O)(NCCNc1nccc(-c2c(-c3cccc(F)c3)nc3occn23)n1)c1ccc(C(F)(F)F)cc1
inactive: NCI-H23 lung 98.5% | NCI-H226 lung 84.2% | NCI-H322M lung 89.3% | HOP-62 NSCLC 85.1% | NCI-H460 lung 98.9% | HOP-92 NSCLC 77.5% | NCI-H522 lung 74.4% | A549/ATCC NSCLC 70% | 786-0 renal 78.7% | COLO 205 colon 96%

Nc1cccc2c1C(=O)c1cccc(NC(=O)c3ccccc3)c1C2=O
inactive: NCI-H23 lung 29.9% | NCI-H226 lung 52.2% | HOP-62 NSCLC 38.7% | HOP-92 NSCLC 53.2% | A549/ATCC NSCLC 28.6% | 786-0 renal 37.5%
active: NCI-H322M lung -7.76% | NCI-H460 lung 7.2% | NCI-H522 lung -28.5% | COLO 205 colon -11.5%

CCCCN(CC)CC(CC)Nc1cc(OC)cc2cccnc12 (stereo not given)
inactive: NCI-H23 lung 113% | NCI-H226 lung 107% | NCI-H322M lung 110% | HOP-62 NSCLC 110% | NCI-H460 lung 110% | HOP-92 NSCLC 89.4% | NCI-H522 lung 118% | A549/ATCC NSCLC 96.3% | 786-0 renal 107% | COLO 205 colon 119%

Cn1cc(-c2noc(-c3cn(C)c4ncc(F)cc34)n2)c2ccccc21
inactive: NCI-H23 lung 75.1% | NCI-H226 lung 76.7% | NCI-H322M lung 41.3% | HOP-62 NSCLC 36.3% | NCI-H460 lung 22.9% | HOP-92 NSCLC 62% | NCI-H522 lung 66.2% | A549/ATCC NSCLC 37.9% | 786-0 renal 33.6% | COLO 205 colon 66.7%

CCNc1cc2c(cc1Br)-c1ccccc1C2=O
inactive: NCI-H23 lung 86% | NCI-H226 lung 92.3% | NCI-H322M lung 87.9% | HOP-62 NSCLC 92.3% | NCI-H460 lung 96.8% | HOP-92 NSCLC 84.9% | NCI-H522 lung 93.6% | A549/ATCC NSCLC 96.3% | 786-0 renal 109% | COLO 205 colon 111%

Cc1nc(-c2ccccc2)sc1CC#N
inactive: NCI-H23 lung 106% | NCI-H226 lung 93.1% | NCI-H322M lung 101% | HOP-62 NSCLC 102% | NCI-H460 lung 103% | HOP-92 NSCLC 99.2% | NCI-H522 lung 94.6% | A549/ATCC NSCLC 100% | 786-0 renal 104% | COLO 205 colon 122%

CCOC(=O)c1nc2c3ccccc3ccn2c1C(=O)OC
inactive: NCI-H23 lung 97.2% | NCI-H226 lung 97.2% | NCI-H322M lung 95.6% | HOP-62 NSCLC 95.5% | NCI-H460 lung 103% | HOP-92 NSCLC 103% | NCI-H522 lung 90.6% | A549/ATCC NSCLC 92.8% | 786-0 renal 93.8% | COLO 205 colon 104%

Cc1cccc(C[C@H](NC(=O)Nc2ccc(C)cc2F)C(=O)N[C@@H]2C(=O)N3C[C@H](O)C[C@H]3C(=O)N3CCN(C)C[C@H]3C(=O)N[C@@H](C)C(=O)N3C[C@H](C)C[C@H]3C(=O)O[C@H]2C)c1
inactive: NCI-H23 lung 38.1% | NCI-H226 lung 53.9% | NCI-H322M lung 73.3% | HOP-62 NSCLC 57.9% | NCI-H460 lung 42.5% | HOP-92 NSCLC 38.9% | NCI-H522 lung 38% | A549/ATCC NSCLC 43.5% | 786-0 renal 84.2% | COLO 205 colon 12.4%

O=C(Nc1cccc(F)c1)c1cc(=O)[nH]c2cc(Br)ccc12
inactive: NCI-H23 lung 72.5% | NCI-H226 lung 54.7% | NCI-H322M lung 53.8% | HOP-62 NSCLC 50.9% | NCI-H460 lung 21.9% | HOP-92 NSCLC 47.4% | NCI-H522 lung 23.9% | A549/ATCC NSCLC 40.3% | 786-0 renal 69.7% | COLO 205 colon 20.4%

O=c1cc(-c2ccccc2)oc2cc(OCc3cn(Cc4ccc(F)cc4)nn3)cc(O)c12
active: HOP-62 NSCLC -28.5% [100 µM] | HOP-92 NSCLC -3.35% [100 µM] | 786-0 renal 2.24% [100 µM]
inactive: NCI-H23 lung 45.8% [100 µM] | NCI-H226 lung 60.9% [100 µM] | NCI-H322M lung 86.1% [100 µM] | NCI-H460 lung 71.4% [100 µM] | NCI-H522 lung 15.1% [100 µM] | A549/ATCC NSCLC 81.2% [100 µM] | COLO 205 colon 103% [100 µM]

c1ccc(-c2nc(N3CCCNCC3)c3nc(-c4ccccc4)oc3n2)cc1
active: NCI-H460 lung -50.1% | A549/ATCC NSCLC -38.8% | COLO 205 colon -79.2%
inactive: NCI-H23 lung 22.3% | NCI-H226 lung 49.9% | NCI-H322M lung 93.7% | HOP-62 NSCLC 78.2% | HOP-92 NSCLC 42.4% | NCI-H522 lung 26.4% | 786-0 renal 67%

COc1c(C(C)=O)c(OCCCCOc2c(C(C)=O)c(OC)c3ccoc3c2OC)c(OC)c2occc12
active: NCI-H522 lung -7.73%
inactive: NCI-H23 lung 68.8% | NCI-H226 lung 65.4% | NCI-H322M lung 85.2% | HOP-62 NSCLC 117% | NCI-H460 lung 80.1% | HOP-92 NSCLC 57.3% | A549/ATCC NSCLC 64.7% | 786-0 renal 89% | COLO 205 colon 77%

C[n+]1cccc(NC(=O)c2ccc3ccc4ccc(C(=O)Nc5ccc[n+](C)c5)nc4c3n2)c1
active: NCI-H226 lung 5.55% | NCI-H460 lung -7.42% | NCI-H522 lung -19% | A549/ATCC NSCLC -3.45%
inactive: NCI-H23 lung 32.3% | NCI-H322M lung 37.3% | HOP-62 NSCLC 21.3% | HOP-92 NSCLC 57.5% | 786-0 renal 76.2% | COLO 205 colon 75.3%

N#CC1C(=O)NC(c2ccccc2[N+](=O)[O-])c2sc3c(F)cccc3c21 (stereo not given)
active: NCI-H226 lung -14.9% | NCI-H460 lung 2.01%
inactive: NCI-H23 lung 68.9% | NCI-H322M lung 67.2% | HOP-62 NSCLC 33.8% | HOP-92 NSCLC 82.7% | NCI-H522 lung 88.6% | A549/ATCC NSCLC 47.2% | 786-0 renal 90% | COLO 205 colon 70.1%

Brc1ccc(-c2nnc3c4[nH]ccc4ncn23)cc1
inactive: NCI-H23 lung 88.3% | NCI-H226 lung 96.7% | NCI-H322M lung 91% | HOP-62 NSCLC 92.6% | NCI-H460 lung 90.1% | HOP-92 NSCLC 69.6% | NCI-H522 lung 80.9% | A549/ATCC NSCLC 91.8% | 786-0 renal 94% | COLO 205 colon 109%

O=C(OCc1ccc2c(Cl)cc(Cl)c(O)c2n1)N1CCN(C(=O)c2cc3cc(F)ccc3[nH]2)CC1
active: NCI-H226 lung 2.12% | HOP-62 NSCLC 6.32% | NCI-H460 lung 1.07% | NCI-H522 lung -19.1%
inactive: NCI-H23 lung 26.3% | NCI-H322M lung 33.5% | HOP-92 NSCLC 39.2% | A549/ATCC NSCLC 13.6% | 786-0 renal 79.2% | COLO 205 colon 85.7%

Cc1ccc(S(=O)(=O)N/N=C2\CC3CCC2(C)C3(C)C)cc1 (stereo not given)
inactive: NCI-H23 lung 237% | NCI-H226 lung 96.9% | NCI-H322M lung 116% | HOP-62 NSCLC 103% | NCI-H460 lung 108% | HOP-92 NSCLC 95.6% | NCI-H522 lung 63.1% | A549/ATCC NSCLC 81.8% | 786-0 renal 103% | COLO 205 colon 113%

COc1cc2c(O)n(CCCN3CCOCC3)c3c4cnc5cccc(c(=O)c3c2cc1OC)c54
active: NCI-H460 lung 9.15%
inactive: NCI-H23 lung 33.3% | NCI-H226 lung 38.2% | NCI-H322M lung 47.2% | HOP-62 NSCLC 14.5% | HOP-92 NSCLC 58.4% | NCI-H522 lung 16.9% | A549/ATCC NSCLC 30.1% | 786-0 renal 19% | COLO 205 colon 34.2%

c1ccc(-c2nnc(-c3c[nH]c4ncccc34)s2)cc1
inactive: NCI-H23 lung 92.6% | NCI-H226 lung 87.9% | NCI-H322M lung 95.7% | HOP-62 NSCLC 98.6% | NCI-H460 lung 96.4% | HOP-92 NSCLC 104% | NCI-H522 lung 87.7% | A549/ATCC NSCLC 95.6% | 786-0 renal 104% | COLO 205 colon 115%

Cc1ccc2c(n1)C(=O)C(Cl)=C(Nc1ccc(N3CCN(C)CC3)cc1)C2=O
inactive: NCI-H23 lung 16.7% | NCI-H226 lung 105% | NCI-H322M lung 97.3% | HOP-62 NSCLC 63.7% | NCI-H460 lung 97.2% | A549/ATCC NSCLC 97.6% | 786-0 renal 52.2% | COLO 205 colon 82.5%
active: HOP-92 NSCLC -86.3% | NCI-H522 lung -63.8%

COc1ccc(-c2cc(-c3ccccc3)nc(NCCNc3ccnc4cc(Cl)ccc34)n2)cc1
active: NCI-H23 lung -77.2% | NCI-H226 lung -37.9% | NCI-H322M lung -81% | HOP-62 NSCLC -83.8% | NCI-H460 lung -60% | HOP-92 NSCLC -77.4% | NCI-H522 lung -61.9% | A549/ATCC NSCLC -75.5% | 786-0 renal -81.7% | COLO 205 colon -80.8%

O=C(Nc1ccc(CN2CCOCC2)c(C(F)(F)F)c1)c1nc2ccc3[nH]ncc3c2c2c1CCCC2
inactive: NCI-H23 lung 93.2% | NCI-H226 lung 91.2% | NCI-H322M lung 102% | HOP-62 NSCLC 78.8% | NCI-H460 lung 90.1% | HOP-92 NSCLC 99.2% | NCI-H522 lung 87.3% | A549/ATCC NSCLC 63.3% | 786-0 renal 101% | COLO 205 colon 83.4%

CCCCCCCCCCCCCCCCCCNC(=S)N/N=C/c1ccc(OC)c(OC)c1
inactive: NCI-H23 lung 93.9% | NCI-H226 lung 99.2% | NCI-H322M lung 98.7% | HOP-62 NSCLC 98.6% | NCI-H460 lung 103% | HOP-92 NSCLC 69.4% | NCI-H522 lung 94.6% | A549/ATCC NSCLC 98.3% | 786-0 renal 102% | COLO 205 colon 104%
